In PubChem BioAssay AID463173 (ICCB-Longwood Screening Facility, Harvard Medical School, 2010) one finds survival data, which are given here for 90 compounds.

Out of some 52,000 compounds screened, about 1,700 (3.3%) were called active. Rule as the data show it: active = survival mostly below about 52% (no sharp cut-off); inactive = mostly above about 56%. The full list was thinned out, with actives kept by preference.

This test concerns Wild type. The experiment in a line: S. aureus survival, RN4220 and DeltatarO strains – OD600, teichoic acid synthesis inhibitors, primary screen (AID 463173). Conditions: S. aureus RN4220 wild type/DeltatarO growth, OD600, 18 h, stronger effect = lower value, screened at 18.75 µg/mL (by protocol).
Regarding `O=C(Cn1cc(S(=O)(=O)N2CCN(c3ccccc3F)CC2)c2ccccc2c1=O)Nc1ccc(F)cc1Cl`, the survival was 129% (inactive).

`CCOC(=O)c1c(S(=O)(=O)N2CCC(C(=O)Nc3ccc(OCC)cc3)CC2)c(C)n(C)c1C`: the survival is 125% (inactive).

With `CCOc1ccc(N(CC)S(=O)(=O)N2CCCC(C(=O)Nc3cc(Cl)ccc3C)C2)cc1` (stereo not given), the survival is 79% (inactive).

`CCCN1C(C(=O)c2ccccc2)=C(OC(=O)C(C)(C)C)c2ccccc2S1(=O)=O`: the survival was 86% (inactive). On to `Cc1ccc(-c2nc(-c3cccs3)c(-c3cccs3)[nH]2)cc1`, for which the survival was 76% (inactive). Regarding `CCOC(=O)c1cnc2c(ccc3ccccc32)c1Nc1ccccc1OCC`, the survival was 109% (inactive). Consider `O=C(Nc1ccc(Br)cc1)c1ccc(F)c(S(=O)(=O)NC2CCCCCC2)c1`, for which the survival was 56% (inactive). Consider `COc1cccc(NC(=O)C2CCCN(c3ncnc4onc(C)c34)C2)c1` (stereo not given), for which the survival is 72% (inactive). As to `Cc1cc(C)c(NC(=O)Cn2c(=O)n(CCCCC(=O)NCc3ccccc3Cl)c(=O)c3ccccc32)c(C)c1`, the survival is 106% (inactive). As to `CCCCn1c(=N)n(CCOc2ccccc2OC)c2ccccc21`, the survival was 81% (inactive). With `CCOc1ccccc1Nc1cc(-c2ccccc2)nc(C)n1`, the survival was 78% (inactive). Consider `CCC(=O)C1=C(c2ccc(OC)c(OC)c2)N(C(=O)CC)n2c(nnc2-c2ccc(C)cc2)S1`, for which the survival was 74% (inactive). In the case of `CC(Oc1ccc(/C=C(/C#N)C(=O)N2CCOCC2)cc1)C(=O)O` (stereo not given), the survival is 104% (inactive). `Cc1ccc(-c2nn3c(-c4ccccc4)nnc3c3ccccc23)cc1`: the survival is 76% (inactive). Under `CCCCCn1c(C(C)NC(=O)c2ccccc2)nc2ccccc21` (stereo not given) stands 77% (inactive); under `Cc1ccc(-c2nn(-c3ccccc3)c3c2cnc2ccccc23)cc1C`, 68% (inactive).

As for `CCc1ccc(NC(=O)CSc2nc3c(sc4ccccc43)c(=O)n2CCN(CC)CC)cc1`, the survival was 73% (inactive).

Consider `COC(=O)c1ccc(Cn2c(=O)cc(C)c3c(C)nn(C)c32)cc1`, for which the survival is 53% (inactive). Regarding `CCOC(=O)CSc1nc2ccc(NC(=O)c3ccc(Cl)cc3)cc2s1`, the survival was 90% (inactive). Regarding `CCn1c(CN2CCOCC2)nc2cc(NC(=O)c3ccc([N+](=O)[O-])cc3)ccc21`, the survival is 90% (inactive). With `CC1(C)Cc2nc3sc4c(N5CCOCC5)ncnc4c3cc2CO1`, the survival was 97% (inactive).

As to `CC1CCN(S(=O)(=O)c2ccc3c(ccc(=O)n3CC(=O)Nc3ccc(C(C)C)cc3)c2)CC1`, the survival is -2% (active). Turning to `COc1ccc(C)cc1S(=O)(=O)Nc1cccc(-c2ccc(N3CCCC3)nn2)c1`, the survival is 77% (inactive). On to `COc1ccc(-c2cn3c(n2)sc2cc(C(=O)Nc4c(C)cccc4C)ccc23)cc1`, for which the survival is 83% (inactive). Then `CN1CCN(C(=O)C(=O)Nc2c3c(nn2-c2ccc(F)cc2)CSC3)CC1`, with 81% (inactive); and `Cc1c(C(N)=O)sc2ncn(Cc3ccccc3)c(=O)c12`, with 112% (inactive). As to `CCC(=O)Oc1c(Sc2ccc(Cl)cc2)c(C)nn1C(C)(C)C`, the survival was 60% (inactive). In the case of `CCOc1ccc(OC(=O)c2c(-c3ccccc3Cl)noc2C)cc1`, the survival was 59% (inactive). In the case of `CCCCN(C)C(=O)c1ccc2c(c1)N(Cc1cccc(Cl)c1)C(=O)c1ccccc1S2=O` (stereo not given), the survival is 124% (inactive). In the case of `Cc1cccc(C(=O)Nc2ccccc2OCc2cc(=O)n3cc(C)ccc3n2)c1`, the survival was 47% (inactive). For `Cc1cccc(N(C)S(=O)(=O)c2cc3c(cc2Cl)NC(=O)CO3)c1`, the survival was 75% (inactive). As for `CSc1ccc(CCNC(=O)CCc2c(C)nc3cc(-c4ccccc4)nn3c2C)cc1`, the survival is 86% (inactive). With `COc1ccccc1/C=C/c1nc2ccccc2n1C(C)C`, the survival was 2% (active).

`CCOc1cc(C2NC(=O)c3c(sc4c3CCN(C)C4)N2)ccc1OC(=O)c1ccc(Br)cc1` (stereo not given): the survival was 71% (inactive).

As to `Cc1nc2nc(SCC(=O)NCCc3ccc(Cl)cc3)nn2c(C)c1Cc1ccccc1`, the survival was 56% (inactive). In the case of `COc1ccc(C(=O)Nc2nc3c(s2)Cc2cc(OC)ccc2-3)cc1`, the survival was 72% (inactive). For `CC1CCN(C(=O)c2cc(-c3cccc(Cl)c3)on2)CC1`, the survival was -15% (active). On to `COc1ccc(S(=O)(=O)NCC(c2ccc(N(C)C)cc2)N2CCc3ccccc32)cc1` (stereo not given), for which the survival is 73% (inactive). Take `Cc1cc(C)cc(Nc2cc(C(=O)NCCCN(Cc3ccccc3)C(C)C)c3ccccc3n2)c1`: the survival is -6% (active). Consider `Cc1cccc(-c2noc(-c3ccc(NCc4cccnc4)c([N+](=O)[O-])c3)n2)c1`, for which the survival was 81% (inactive).

As to `CCOC(=O)c1cc2sccc2n1CC(=O)NC(C)C`, the survival was 100% (inactive). In the case of `CC(CCc1ccccc1)NC(=O)CSc1n[nH]c(-c2ccc(F)cc2)n1` (stereo not given), the survival was 134% (inactive). Under `COc1ccc(CNC(=O)C(=O)Nc2ccc(OC)cc2OC)cc1` stands 80% (inactive); under `Nc1ccc2nc(SCCOc3ccccc3)sc2c1`, 108% (inactive).

With `COc1ccccc1C(=O)Nc1c(C(=O)NC(C)(C)C)oc2ccccc12`, the survival was 80% (inactive).

For `CCCOc1ccc(CN2C(=O)C(=O)c3cccc(C)c32)cc1`, the survival was 38% (inactive). Turning to `CN(C)c1ccc(C(CNS(=O)(=O)c2ccc(Br)cc2)N2CCCC2)cc1` (stereo not given), the survival was 68% (inactive). Consider `CCc1nnc(SCc2nc(-c3ccc(OC)cc3)oc2C)c2cc3sccc3n12`, for which the survival was 86% (inactive). On to `CCc1ccc(NC(=O)c2cc3nc(-c4ccc(C)cc4)cc(C(F)(F)F)n3n2)cc1`, for which the survival is 60% (inactive). Take `CCn1c2ccccc2c2cc(CN3CCN(Cc4ccc(Cl)cc4)CC3)ccc21`: the survival is -2% (active). As for `Cc1ccc(CNC(=O)C(=O)Nc2c3c(nn2-c2ccccc2)CSC3)cc1`, the survival is 82% (inactive).

`Cc1ccc(CNC(=O)Nc2cc(C(=O)NCc3cccc(F)c3)ccc2N2CCCC2)cc1`: the survival was 128% (inactive). Then `CCc1nccn1S(=O)(=O)c1cc(Br)ccc1Br`, with 69% (inactive). Consider `CCCCN1C(=O)c2[nH]nc(-c3ccccc3O)c2C1c1cc(Br)c(O)c(OC)c1` (stereo not given), for which the survival was 10% (active).

Consider `CC1(C)N=C(SCc2ccc(Cl)cc2)c2ccccc2N1`, for which the survival was 143% (inactive). Take `CCn1c2ccccc2c2cc(CN3CCN(Cc4ccc(OC)c(OC)c4)CC3)ccc21`: the survival was 14% (active). On to `O=C1C2=C(Nc3ccccc3SC2c2ccc(C(F)(F)F)cc2)c2ccccc21` (stereo not given), for which the survival is 36% (inactive). Under `O=S(=O)(c1ccccc1)c1nc(-c2ccc(F)cc2)oc1N1CCCCCC1` stands 19% (inactive). Regarding `CCC1CCc2c(sc(NC(=O)C3c4ccccc4Oc4ccccc43)c2C(=O)OC)C1` (stereo not given), the survival was 80% (inactive). Then `Cc1ccc(Nc2c(-c3ccccc3O)nc3cc(C)ccn23)cc1`, with 73% (inactive). Turning to `COc1cc2ccccc2cc1C(=O)Nc1ccc2oc(-c3ccccc3)nc2c1`, the survival is 4% (active). Turning to `CC1CCN(S(=O)(=O)c2ccc3c(ccn3CCC(=O)NCc3ccccc3F)c2)CC1`, the survival is -6% (active). In the case of `CCOC(=O)c1c(Nc2ccc(C)cc2)nnc(-c2ccccc2)c1-c1ccccc1`, the survival is 2% (active).

As for `CCN(C(=O)CSc1nnc(-c2cc(OC)c(OC)c(OC)c2)o1)c1ccccc1`, the survival is 87% (inactive). Consider `CCCCn1c(SCC(=O)N2CCCCCC2)nnc1-c1ccoc1C`, for which the survival is 98% (inactive). As to `CCC(=O)Nc1ccc(C(=O)CSc2nnc(-c3ccc(O)cc3)n2CC2CCCO2)cc1` (stereo not given), the survival was 103% (inactive).

Consider `CCn1nc(-c2ccccc2)c(-c2ccccc2)c(C(=O)Nc2ccc(NC(C)=O)cc2)c1=O`, for which the survival was 88% (inactive).

As for `O=C(c1ccccc1)n1nc(-c2ccc(Cl)cc2)nc1NCc1ccco1`, the survival was 25% (active).

Take `Cc1ccc(-c2onc(C)c2C)cc1S(=O)(=O)NCc1cccs1`: the survival is 119% (inactive).

For `CCc1ccc(OCc2nc(-c3ccc(-n4cccc4)cc3)no2)cc1`, the survival is 104% (inactive). On to `Cc1ccccc1CN1c2ccccc2-c2nc(SCC(=O)NCc3ccccc3)ncc2S1(=O)=O`, for which the survival was -3% (active).

With `CC(C)c1ccc(C2=CC(c3cccc(Cl)c3)n3c(nc4ccccc43)N2)cc1` (stereo not given), the survival was 60% (inactive).

For the compound `N#C/C(=C/c1ccc(Cl)cc1)c1nc(-c2ccc(Br)cc2)cs1`, the survival was 83% (inactive). `CCCN1CCN(C(=O)Cn2ncc3c4ccccc4n(Cc4cccc(Cl)c4)c3c2=O)CC1`: the survival was 80% (inactive). On to `CCOC(=O)c1ccc(N2C(=O)c3n[nH]c(C)c3C2c2cccc(Br)c2)cc1` (stereo not given), for which the survival is 3% (active). Take `Clc1ncnc2sc3c(c12)CCCC3`: the survival was 108% (inactive). Regarding `COc1ccc(CCNC(=O)CCn2c(=O)c3ccccc3n(Cc3ccccc3)c2=O)cc1OC`, the survival is 97% (inactive). On to `CCCCOc1ccc(C(=O)NCCS(=O)(=O)N2CCN(c3ccc(F)cc3)CC2)cc1`, for which the survival was 65% (inactive).

Turning to `Cc1nc(SCc2ccc(Cl)cc2)c(C#N)c(C)c1Cl`, the survival was 32% (inactive). With `O=C(Nc1ccc(F)c(F)c1)c1cc(S(=O)(=O)NC2CCCCCC2)ccc1F`, the survival was 53% (inactive). As for `O=C(NC1CCCC1)c1ccc2c(=O)n(Cc3ccccc3)c(SCc3ccccc3)nc2c1`, the survival was 83% (inactive). On to `CCn1nc(C)c2c(-c3ccccc3)cc(=O)n(C(C)C(=O)NCc3ccc(C)cc3)c21` (stereo not given), for which the survival is 127% (inactive).

With `CCOC(=O)Cn1c(=O)n(CC2CCCO2)c2nc(-c3cccc(C)c3)nc(C(N)=O)c21` (stereo not given), the survival was 55% (inactive). Take `COC(=O)c1c(NC(=O)C(C)Oc2ccc(Cl)c(C)c2)sc(C)c1C` (stereo not given): the survival is 10% (active). `Cc1ccc(CNC(=O)c2cc(C3CC3)nc3c2c(C)nn3-c2cccc(Cl)c2C)cc1`: the survival is 94% (inactive). Turning to `O=C(CSc1nccn1Cc1ccc(F)cc1)NC1CCCC1`, the survival is 68% (inactive). For the compound `CCC(=O)Nc1ccc(CC)cc1-c1nc2ccccc2n(CC(=O)Nc2ccccc2C)c1=O`, the survival is 88% (inactive). Then `Cc1ccc(C(=O)Nc2ccc3c(c2)N(C)C(=O)c2ccccc2S3)cc1`, with 99% (inactive); and `CCOC(=O)c1ccccc1NC(=O)c1cc2ccc3cccnc3c2[nH]1`, with 121% (inactive); and `Cc1cc(C)n2c(SCC(=O)N(C)C3CCCCC3)nnc2n1`, with 101% (inactive).
